Data as given in PMC7862700, “An all-to-all approach to the identification of sequence-specific readers for epigenetic DNA modifications on cytosine”.

Key:
Assay in all cases: DAPPL (digital affinity profiling via proximity ligation, sequencing); 10 mM Tris-HCl pH 7.5, 50 mM NaCl, 1 mM DTT, 4% glycerol, room temperature, 30 min; GST-TFs on glutathione beads, 16-mer random dsDNA library, 0.1% formaldehyde crosslink after washing; high values mean tight binding
FLI1 = biological target: T1, FLI1 (Homo sapiens, UniProt Q01543 1-452); details: protein: recombinant; tags: N-terminal GST; dsDNA, one strand shown
T1 sequence: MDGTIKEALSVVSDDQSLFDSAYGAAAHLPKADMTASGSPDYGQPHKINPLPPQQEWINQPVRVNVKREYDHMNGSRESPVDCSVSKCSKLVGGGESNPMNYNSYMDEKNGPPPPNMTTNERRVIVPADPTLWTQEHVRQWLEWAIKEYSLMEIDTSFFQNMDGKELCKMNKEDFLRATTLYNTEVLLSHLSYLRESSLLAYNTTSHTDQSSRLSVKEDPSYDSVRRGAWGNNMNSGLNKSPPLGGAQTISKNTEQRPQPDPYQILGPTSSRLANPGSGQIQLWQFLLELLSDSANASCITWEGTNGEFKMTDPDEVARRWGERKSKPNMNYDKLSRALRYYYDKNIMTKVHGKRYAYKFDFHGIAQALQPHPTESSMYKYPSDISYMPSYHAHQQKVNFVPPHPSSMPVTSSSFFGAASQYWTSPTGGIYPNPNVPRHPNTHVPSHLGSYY
Outline: (§1)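 Pools were built from human transcription factors expressed in yeast as GST fusions, captured on glutathione beads and DNA-barcoded, along with a tag-only sample. Incubation with 200 nmole of a 16-mer random double-stranded DNA library lasted 30 min at room temperature in Tris/NaCl/DTT/glycerol buffer, and was followed by washing, 0.1% formaldehyde crosslinking, proximity ligation, PCR amplification and Illumina NextSeq500 sequencing. Binding signal is the quotient of each hexamer's read frequency for a factor and its frequency for the tag-only sample.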

ELK1 = biological target: T2, ELK1 (Homo sapiens, UniProt P19419 1-428); details: protein: recombinant; tags: N-terminal GST; dsDNA, one strand shown
T2 sequence: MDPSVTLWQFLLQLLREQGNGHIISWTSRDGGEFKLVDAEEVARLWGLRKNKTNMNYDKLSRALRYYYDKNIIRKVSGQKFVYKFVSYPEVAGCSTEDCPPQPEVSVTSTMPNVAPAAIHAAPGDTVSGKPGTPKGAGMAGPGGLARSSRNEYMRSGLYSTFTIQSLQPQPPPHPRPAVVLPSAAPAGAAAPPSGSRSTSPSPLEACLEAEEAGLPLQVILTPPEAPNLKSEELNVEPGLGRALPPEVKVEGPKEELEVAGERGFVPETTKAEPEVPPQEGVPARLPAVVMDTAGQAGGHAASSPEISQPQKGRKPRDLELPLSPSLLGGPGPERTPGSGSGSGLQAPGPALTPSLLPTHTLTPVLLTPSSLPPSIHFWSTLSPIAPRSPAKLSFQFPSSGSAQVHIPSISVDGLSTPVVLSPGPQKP
Outline: as §1

GABPA = biological target: T3, GABPA (Homo sapiens, UniProt Q06546 1-454); details: protein: recombinant; tags: N-terminal GST; dsDNA, one strand shown
T3 sequence: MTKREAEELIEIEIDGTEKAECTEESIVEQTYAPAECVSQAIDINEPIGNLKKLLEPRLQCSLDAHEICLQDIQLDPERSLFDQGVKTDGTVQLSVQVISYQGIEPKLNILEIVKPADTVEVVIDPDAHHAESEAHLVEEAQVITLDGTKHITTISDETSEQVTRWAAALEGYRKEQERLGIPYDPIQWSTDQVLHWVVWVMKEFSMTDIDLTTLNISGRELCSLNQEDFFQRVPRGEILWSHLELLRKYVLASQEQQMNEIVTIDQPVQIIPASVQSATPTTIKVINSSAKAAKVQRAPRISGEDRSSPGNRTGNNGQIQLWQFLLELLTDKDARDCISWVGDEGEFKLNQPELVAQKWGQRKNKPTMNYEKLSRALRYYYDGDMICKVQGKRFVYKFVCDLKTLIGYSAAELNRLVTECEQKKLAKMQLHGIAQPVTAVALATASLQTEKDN
Outline: as §1

ERG = biological target: T4, ERG (Homo sapiens, UniProt P11308 1-479); details: protein: recombinant; tags: N-terminal GST; dsDNA, one strand shown
T4 sequence: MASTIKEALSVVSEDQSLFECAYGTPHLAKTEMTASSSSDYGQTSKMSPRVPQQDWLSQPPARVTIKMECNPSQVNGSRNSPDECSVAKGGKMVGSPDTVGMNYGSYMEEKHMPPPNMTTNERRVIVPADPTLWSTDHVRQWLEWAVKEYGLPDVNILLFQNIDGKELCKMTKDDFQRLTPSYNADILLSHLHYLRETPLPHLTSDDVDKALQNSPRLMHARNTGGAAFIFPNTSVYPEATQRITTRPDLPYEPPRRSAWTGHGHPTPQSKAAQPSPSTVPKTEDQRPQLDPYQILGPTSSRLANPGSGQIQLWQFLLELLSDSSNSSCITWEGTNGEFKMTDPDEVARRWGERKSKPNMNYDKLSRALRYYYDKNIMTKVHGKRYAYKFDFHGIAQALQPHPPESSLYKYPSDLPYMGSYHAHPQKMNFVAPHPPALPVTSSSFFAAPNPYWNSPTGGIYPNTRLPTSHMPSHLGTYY
Outline: as §1

ELF1 = ELF1 (Homo sapiens, UniProt P32519 1-619); details: protein: recombinant; tags: N-terminal GST; dsDNA, one strand shown
Outline: as §1

EHF = biological target: T5, EHF (Homo sapiens, UniProt Q9NZC4 1-300); details: protein: recombinant; tags: N-terminal GST; dsDNA, one strand shown
T5 sequence: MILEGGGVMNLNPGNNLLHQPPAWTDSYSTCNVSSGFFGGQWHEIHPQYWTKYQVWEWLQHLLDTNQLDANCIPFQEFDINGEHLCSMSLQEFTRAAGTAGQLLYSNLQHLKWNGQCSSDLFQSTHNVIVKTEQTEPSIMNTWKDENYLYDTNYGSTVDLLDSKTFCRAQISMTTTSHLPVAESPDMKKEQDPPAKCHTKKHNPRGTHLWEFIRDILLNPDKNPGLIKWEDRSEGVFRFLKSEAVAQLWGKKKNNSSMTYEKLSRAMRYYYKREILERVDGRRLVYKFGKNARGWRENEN
Outline: as §1

SPI1 = SPI1 (Homo sapiens, UniProt P17947 1-270); details: protein: recombinant; tags: N-terminal GST; dsDNA, one strand shown
Outline: as §1

SPIB = SPIB (Homo sapiens, UniProt Q01892 1-262); details: protein: recombinant; tags: N-terminal GST; dsDNA, one strand shown
Outline: as §1

ELK3 = biological target: T6, ELK3 (Homo sapiens, UniProt P41970 1-407); details: protein: recombinant; tags: N-terminal GST; dsDNA, one strand shown
T6 sequence: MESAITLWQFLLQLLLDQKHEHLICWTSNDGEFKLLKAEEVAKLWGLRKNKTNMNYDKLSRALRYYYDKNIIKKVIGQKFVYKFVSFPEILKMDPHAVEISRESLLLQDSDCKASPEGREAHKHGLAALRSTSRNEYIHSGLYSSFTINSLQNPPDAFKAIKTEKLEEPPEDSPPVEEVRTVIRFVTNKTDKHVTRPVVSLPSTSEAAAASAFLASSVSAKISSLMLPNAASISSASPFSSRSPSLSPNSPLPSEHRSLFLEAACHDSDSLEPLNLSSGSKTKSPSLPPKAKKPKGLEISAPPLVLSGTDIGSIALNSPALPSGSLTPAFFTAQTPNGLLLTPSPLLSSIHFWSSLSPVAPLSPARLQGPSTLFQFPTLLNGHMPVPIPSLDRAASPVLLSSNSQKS
Outline: as §1

FEV = biological target: T7, FEV (Homo sapiens, UniProt Q99581 1-238); details: protein: recombinant; tags: N-terminal GST; dsDNA, one strand shown
T7 sequence: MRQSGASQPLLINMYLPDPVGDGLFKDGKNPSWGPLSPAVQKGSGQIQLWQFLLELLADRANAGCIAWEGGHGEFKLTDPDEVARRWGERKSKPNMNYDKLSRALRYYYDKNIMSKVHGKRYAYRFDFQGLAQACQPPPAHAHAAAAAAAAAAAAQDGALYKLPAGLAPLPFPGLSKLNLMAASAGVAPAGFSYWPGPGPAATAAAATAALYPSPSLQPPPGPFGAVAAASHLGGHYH
Outline: as §1

ETV5 = ETV5 (Homo sapiens, UniProt P41161 1-510); details: protein: recombinant; tags: N-terminal GST; dsDNA, one strand shown
Outline: as §1

HSF1 = HSF1 (Homo sapiens, UniProt Q00613 1-529); details: protein: recombinant; tags: N-terminal GST; chain copies: 3; dsDNA, one strand shown
Outline: as §1

SPIC = biological target: T8, SPIC (Homo sapiens, UniProt Q8N5J4 1-248); details: protein: recombinant; tags: N-terminal GST; dsDNA, one strand shown
T8 sequence: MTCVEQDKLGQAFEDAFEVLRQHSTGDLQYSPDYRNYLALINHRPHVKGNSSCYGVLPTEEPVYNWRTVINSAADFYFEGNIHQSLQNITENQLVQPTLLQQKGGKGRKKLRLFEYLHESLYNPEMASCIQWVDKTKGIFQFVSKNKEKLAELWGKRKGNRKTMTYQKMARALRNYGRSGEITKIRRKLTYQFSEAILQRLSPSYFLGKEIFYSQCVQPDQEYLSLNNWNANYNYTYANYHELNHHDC
Outline: as §1

ELF4 = ELF4 (Homo sapiens, UniProt Q99607 1-663); details: protein: recombinant; tags: N-terminal GST; dsDNA, one strand shown
Outline: as §1

ELK4 = biological target: T9, ELK4 (Homo sapiens, UniProt P28324-2 1-405); details: protein: recombinant; tags: N-terminal GST; dsDNA, one strand shown
T9 sequence: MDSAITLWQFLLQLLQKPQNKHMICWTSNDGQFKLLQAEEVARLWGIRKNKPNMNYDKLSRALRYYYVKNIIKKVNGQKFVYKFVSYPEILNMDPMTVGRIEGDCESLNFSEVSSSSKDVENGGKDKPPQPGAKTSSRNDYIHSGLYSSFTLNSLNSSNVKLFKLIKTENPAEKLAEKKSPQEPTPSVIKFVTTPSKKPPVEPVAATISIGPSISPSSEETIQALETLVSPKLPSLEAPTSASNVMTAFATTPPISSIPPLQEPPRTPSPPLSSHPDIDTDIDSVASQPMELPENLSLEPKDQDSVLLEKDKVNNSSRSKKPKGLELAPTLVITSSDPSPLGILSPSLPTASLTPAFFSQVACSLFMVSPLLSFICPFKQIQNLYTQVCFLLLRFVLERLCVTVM
Outline: as §1

ETV2 = biological target: T10, ETV2 (Homo sapiens, UniProt O00321 1-342); details: protein: recombinant; tags: N-terminal GST; dsDNA, one strand shown
T10 sequence: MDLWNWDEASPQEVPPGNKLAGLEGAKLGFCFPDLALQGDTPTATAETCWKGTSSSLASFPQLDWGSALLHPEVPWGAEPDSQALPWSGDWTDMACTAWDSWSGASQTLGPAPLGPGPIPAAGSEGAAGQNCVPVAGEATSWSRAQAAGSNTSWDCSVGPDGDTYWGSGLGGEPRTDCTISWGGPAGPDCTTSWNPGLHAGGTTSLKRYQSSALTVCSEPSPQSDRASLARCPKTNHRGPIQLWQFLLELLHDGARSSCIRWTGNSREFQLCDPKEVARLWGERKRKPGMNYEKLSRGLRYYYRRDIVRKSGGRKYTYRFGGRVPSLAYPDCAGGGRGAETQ
Outline: as §1

ELF3 = biological target: T11, ELF3 (Homo sapiens, UniProt P78545 1-371); details: protein: recombinant; tags: N-terminal GST; dsDNA, one strand shown
T11 sequence: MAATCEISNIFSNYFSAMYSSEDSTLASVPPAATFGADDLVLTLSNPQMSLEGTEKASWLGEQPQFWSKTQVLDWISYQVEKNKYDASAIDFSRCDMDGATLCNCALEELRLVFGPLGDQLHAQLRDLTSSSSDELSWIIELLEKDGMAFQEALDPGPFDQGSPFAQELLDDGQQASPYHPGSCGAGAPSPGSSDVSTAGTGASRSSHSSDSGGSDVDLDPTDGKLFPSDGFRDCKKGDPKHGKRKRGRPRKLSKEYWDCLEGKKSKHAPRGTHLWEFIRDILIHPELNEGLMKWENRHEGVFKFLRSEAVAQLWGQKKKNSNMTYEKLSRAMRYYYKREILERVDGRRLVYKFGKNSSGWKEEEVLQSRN
Outline: as §1

CRX = CRX (Homo sapiens, UniProt O43186 1-299); details: protein: recombinant; tags: N-terminal GST; dsDNA, one strand shown
Outline: as §1

ETV1 = ETV1 (Homo sapiens, UniProt P50549 1-477); details: protein: recombinant; tags: N-terminal GST; dsDNA, one strand shown
Outline: as §1

CRX, sequence (O43186 whole entry): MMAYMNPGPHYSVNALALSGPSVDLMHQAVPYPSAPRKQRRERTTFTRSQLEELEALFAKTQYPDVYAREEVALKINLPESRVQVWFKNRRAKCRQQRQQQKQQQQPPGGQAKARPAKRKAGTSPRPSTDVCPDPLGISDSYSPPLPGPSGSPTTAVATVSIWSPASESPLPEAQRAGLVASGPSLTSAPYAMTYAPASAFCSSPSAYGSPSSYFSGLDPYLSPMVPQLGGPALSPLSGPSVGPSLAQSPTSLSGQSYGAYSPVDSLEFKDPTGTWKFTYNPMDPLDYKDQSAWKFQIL
ELF1, sequence (P32519 whole entry): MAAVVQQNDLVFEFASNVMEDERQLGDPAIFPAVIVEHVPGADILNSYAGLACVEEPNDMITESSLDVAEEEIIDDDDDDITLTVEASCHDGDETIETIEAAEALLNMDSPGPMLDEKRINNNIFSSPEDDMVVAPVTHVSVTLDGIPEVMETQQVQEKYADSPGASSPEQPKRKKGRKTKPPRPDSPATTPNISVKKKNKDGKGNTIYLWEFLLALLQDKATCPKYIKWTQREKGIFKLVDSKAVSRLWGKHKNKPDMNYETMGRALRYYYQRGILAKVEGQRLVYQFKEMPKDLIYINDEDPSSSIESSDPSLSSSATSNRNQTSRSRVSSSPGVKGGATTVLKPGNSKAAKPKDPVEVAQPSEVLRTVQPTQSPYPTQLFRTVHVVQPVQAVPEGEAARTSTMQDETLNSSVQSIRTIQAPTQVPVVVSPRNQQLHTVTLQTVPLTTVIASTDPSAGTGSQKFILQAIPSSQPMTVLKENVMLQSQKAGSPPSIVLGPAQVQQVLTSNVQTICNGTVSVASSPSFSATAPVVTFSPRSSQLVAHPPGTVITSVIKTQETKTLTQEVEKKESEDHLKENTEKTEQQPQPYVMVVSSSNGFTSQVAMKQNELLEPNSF
SPIB, sequence (Q01892 whole entry): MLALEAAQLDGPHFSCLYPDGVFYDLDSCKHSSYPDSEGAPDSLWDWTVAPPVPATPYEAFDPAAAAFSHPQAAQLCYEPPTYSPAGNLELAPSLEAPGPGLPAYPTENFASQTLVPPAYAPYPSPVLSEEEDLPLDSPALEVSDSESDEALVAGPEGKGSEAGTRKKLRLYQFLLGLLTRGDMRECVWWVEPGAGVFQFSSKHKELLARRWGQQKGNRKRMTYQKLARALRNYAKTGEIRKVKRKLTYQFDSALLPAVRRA
ETV5, sequence (P41161 whole entry): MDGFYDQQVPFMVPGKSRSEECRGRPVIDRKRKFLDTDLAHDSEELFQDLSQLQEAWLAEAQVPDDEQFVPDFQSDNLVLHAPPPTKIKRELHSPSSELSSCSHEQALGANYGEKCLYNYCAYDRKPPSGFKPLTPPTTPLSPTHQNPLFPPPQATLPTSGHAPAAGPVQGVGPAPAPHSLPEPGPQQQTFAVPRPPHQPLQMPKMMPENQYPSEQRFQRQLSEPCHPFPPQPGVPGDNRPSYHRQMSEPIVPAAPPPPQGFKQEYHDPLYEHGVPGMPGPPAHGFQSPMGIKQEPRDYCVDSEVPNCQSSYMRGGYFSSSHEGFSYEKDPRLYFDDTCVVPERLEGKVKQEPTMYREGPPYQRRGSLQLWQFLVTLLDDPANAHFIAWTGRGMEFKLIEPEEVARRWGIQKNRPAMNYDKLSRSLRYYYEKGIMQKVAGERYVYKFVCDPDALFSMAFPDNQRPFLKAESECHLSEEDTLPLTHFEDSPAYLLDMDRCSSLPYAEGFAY
ELF4, sequence (Q99607 whole entry): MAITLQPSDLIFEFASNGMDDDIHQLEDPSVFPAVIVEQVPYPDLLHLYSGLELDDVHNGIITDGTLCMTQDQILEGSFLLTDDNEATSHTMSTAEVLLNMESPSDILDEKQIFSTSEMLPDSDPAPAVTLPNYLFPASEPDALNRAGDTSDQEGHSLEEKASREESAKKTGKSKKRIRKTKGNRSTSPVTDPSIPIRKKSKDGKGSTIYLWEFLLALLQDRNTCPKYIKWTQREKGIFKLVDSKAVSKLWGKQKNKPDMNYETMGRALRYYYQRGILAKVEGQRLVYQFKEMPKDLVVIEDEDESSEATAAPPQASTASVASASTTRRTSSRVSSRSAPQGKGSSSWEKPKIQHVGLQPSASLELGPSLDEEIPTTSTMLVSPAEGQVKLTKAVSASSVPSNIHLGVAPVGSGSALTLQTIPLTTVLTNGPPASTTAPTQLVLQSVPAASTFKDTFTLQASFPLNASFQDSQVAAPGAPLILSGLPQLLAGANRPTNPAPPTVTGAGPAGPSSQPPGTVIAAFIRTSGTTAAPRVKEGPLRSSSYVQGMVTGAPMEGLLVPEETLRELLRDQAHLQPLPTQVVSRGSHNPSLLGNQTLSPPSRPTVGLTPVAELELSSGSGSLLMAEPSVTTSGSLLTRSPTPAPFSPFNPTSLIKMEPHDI
ETV1, sequence (P50549 whole entry): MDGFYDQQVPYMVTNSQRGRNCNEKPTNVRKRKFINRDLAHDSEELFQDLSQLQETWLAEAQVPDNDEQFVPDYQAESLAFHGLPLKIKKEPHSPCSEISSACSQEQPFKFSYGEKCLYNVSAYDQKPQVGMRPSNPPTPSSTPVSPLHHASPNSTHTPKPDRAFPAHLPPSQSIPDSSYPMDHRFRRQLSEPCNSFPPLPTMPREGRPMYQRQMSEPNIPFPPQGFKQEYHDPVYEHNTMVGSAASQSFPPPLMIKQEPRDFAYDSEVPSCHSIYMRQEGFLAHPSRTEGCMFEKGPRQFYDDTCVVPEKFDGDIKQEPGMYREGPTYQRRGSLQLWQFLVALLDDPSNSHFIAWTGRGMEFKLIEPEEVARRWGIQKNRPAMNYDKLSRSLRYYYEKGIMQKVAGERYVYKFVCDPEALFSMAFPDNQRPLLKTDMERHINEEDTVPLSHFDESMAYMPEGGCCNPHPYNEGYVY
HSF1, sequence (Q00613 whole entry): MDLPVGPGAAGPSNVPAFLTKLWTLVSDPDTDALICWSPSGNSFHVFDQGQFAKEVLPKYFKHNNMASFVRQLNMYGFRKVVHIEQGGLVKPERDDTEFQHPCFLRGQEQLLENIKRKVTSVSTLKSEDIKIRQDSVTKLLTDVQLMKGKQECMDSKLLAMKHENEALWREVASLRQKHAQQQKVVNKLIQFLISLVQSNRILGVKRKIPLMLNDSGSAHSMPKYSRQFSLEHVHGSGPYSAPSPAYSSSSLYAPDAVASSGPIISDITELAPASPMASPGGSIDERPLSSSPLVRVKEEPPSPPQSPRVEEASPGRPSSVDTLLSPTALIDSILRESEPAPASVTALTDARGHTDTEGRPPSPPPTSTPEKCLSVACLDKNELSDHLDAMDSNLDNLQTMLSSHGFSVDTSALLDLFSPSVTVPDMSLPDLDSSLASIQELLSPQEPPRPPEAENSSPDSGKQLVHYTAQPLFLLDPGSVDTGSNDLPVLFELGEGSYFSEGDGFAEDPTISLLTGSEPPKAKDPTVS

For GCTCCC, the binding signal (FLI1) was 1.37 fold enrichment (6-mer frequency, TF over GST control), the binding signal (ELK1) was 1.28 fold enrichment (6-mer frequency, TF over GST control) and the binding signal (GABPA) was 1.34 fold enrichment (6-mer frequency, TF over GST control). For the same sequence, the binding signal (ERG) was 1.33 fold enrichment (6-mer frequency, TF over GST control), the binding signal (ELF1) was 1.37 fold enrichment (6-mer frequency, TF over GST control) and the binding signal (EHF) was 1.33 fold enrichment (6-mer frequency, TF over GST control). The binding signal (SPI1) was 1.26 fold enrichment (6-mer frequency, TF over GST control), the binding signal (SPIB) was 1.28 fold enrichment (6-mer frequency, TF over GST control) and the binding signal (ELK3) was 1.18 fold enrichment (6-mer frequency, TF over GST control). The binding signal (FEV) was 1.28 fold enrichment (6-mer frequency, TF over GST control), the binding signal (ETV5) was 1.39 fold enrichment (6-mer frequency, TF over GST control) and the binding signal (HSF1) was 1.07 fold enrichment (6-mer frequency, TF over GST control). The binding signal (SPIC) was 1.16 fold enrichment (6-mer frequency, TF over GST control), the binding signal (ELF4) was 1.32 fold enrichment (6-mer frequency, TF over GST control) and the binding signal (ELK4) was 1.4 fold enrichment (6-mer frequency, TF over GST control). The binding signal (ETV2) was 1.32 fold enrichment (6-mer frequency, TF over GST control), the binding signal (ELF3) was 1.35 fold enrichment (6-mer frequency, TF over GST control) and the binding signal (CRX) was 1.04 fold enrichment (6-mer frequency, TF over GST control). For the same sequence, the binding signal (ETV1) was 1.24 fold enrichment (6-mer frequency, TF over GST control).
